Assay outcomes as filed in PubChem BioAssay.
Most compounds without a hit are left out; they make up all but 1.9% or so of the library.
PP5 inh: PP5 (human) phosphatase inhibition; hit rate 0.18% among 320,000; inhibition, % at 6.7 µM; purified PP5c, OMFP substrate fluorescence; P53041; AID 1987;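 active = inhibition above the campaign's mean inhibition across all tested compounds plus 3 SD, cut at about 9.5% in these data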;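 note: 0% = DMSO only and 100% = 100 µM cantharidin control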
Target sequence (P53041 whole entry, looked up): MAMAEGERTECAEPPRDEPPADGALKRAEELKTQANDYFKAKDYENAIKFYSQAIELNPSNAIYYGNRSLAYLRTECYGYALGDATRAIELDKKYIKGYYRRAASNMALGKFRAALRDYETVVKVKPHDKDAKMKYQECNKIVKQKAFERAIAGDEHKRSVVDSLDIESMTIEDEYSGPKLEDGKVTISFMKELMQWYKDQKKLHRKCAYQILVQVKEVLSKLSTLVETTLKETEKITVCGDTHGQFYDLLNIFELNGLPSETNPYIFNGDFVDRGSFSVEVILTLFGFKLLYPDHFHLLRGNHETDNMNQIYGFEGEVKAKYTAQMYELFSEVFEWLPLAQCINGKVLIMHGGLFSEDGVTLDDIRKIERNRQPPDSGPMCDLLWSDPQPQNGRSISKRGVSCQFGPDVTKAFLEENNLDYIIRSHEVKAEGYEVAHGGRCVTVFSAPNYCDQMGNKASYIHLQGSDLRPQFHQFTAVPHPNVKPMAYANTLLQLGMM
Cardio protect: protects H9c2 cardiomyocytes from peroxide injury; protection from H2O2 cell death, % at 20 µM; AID 588492; hit rate 0.63% among 360,000; H2O2 injury protection, ATPLite, 2 h;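 active = compounds giving at least 50% protection of heart cells from peroxide-induced death in the single-dose screen, raw or plate-pattern-corrected value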;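 note: 0% = DMSO wells with peroxide and 100% = DMSO wells without peroxide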
ATG4B inh: ATG4B (human) cysteine protease inhibition | Q9Y4P1 | ATG4B cleavage of LC3-PLA2, NBD-HPC fluorescence, 1 h | inhibition, % at 8.33 µM | hit rate 0.51% among 340,000 | AID 504462; in the data active = inhibition above about 40%
PP1 counter: PP1-alpha (human) inhibition in PP5 counter-screen; P62136; purified PP1alpha, OMFP fluorescence; inhibition, % at 6.7 µM; hit rate 0.9% among 320,000;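 active = inhibition above the mean inhibition of all tested compounds plus 3 SD, computed separately for each screening campaign, cut at about 15% in these data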
Active calls of the source: *.

Screening COC(=O)c1cc(OC)c(OC)cc1NC(=O)c1ccccc1 returned PP5 inh 4, Cardio protect 7, ATG4B inh -8 and PP1 counter 2.
COC(=O)C(C)NC(=S)N1CCN(c2c(F)cc3c(=O)c(C(=O)O)cn(C4CC4)c3c2OC)CC1C (centres undefined) was read as PP5 inh 3, Cardio protect 4, ATG4B inh -8 and PP1 counter 16*.
CC(=O)Nc1cc(-c2ccc(C(=O)N3CCOCC3)cc2)cn2c(-c3ccc(C(C)=O)cc3)cnc12 was read as Cardio protect 76*.
`Cc1cc(-c2ccccc2)n(-c2cc(N/N=C/c3ccccc3O)ncn2)n1` gave PP5 inh 4, Cardio protect 30, ATG4B inh 15 and PP1 counter 16*.
CCCCN(C(=O)c1nn(C)c(=O)c2ccccc12)c1c(N)n(CC(C)C)c(=O)[nH]c1=O was read as PP5 inh 1, Cardio protect 4, ATG4B inh -3 and PP1 counter -4.
Screening COCc1ccc(C(=O)N2CCCC(N3CCN(c4cccc(Cl)c4)CC3)C2)s1 (centres undefined) returned Cardio protect 1.
COc1cc2oc3cc(C#Cc4ccc(N)cc4)ccc3c(=O)c2cc1OC was read as PP5 inh -1, Cardio protect 72*, ATG4B inh -2 and PP1 counter -1.
For COc1ccc(-c2cc(C(=O)NNC(=O)c3csc(N4CCOCC4)n3)c3ccccc3n2)cc1 the results were PP5 inh -3, Cardio protect 52*, ATG4B inh -7 and PP1 counter 2.
For Cc1ccccc1-n1ccnc1SCC(=O)NC1CCCC1 the results were PP5 inh -1, Cardio protect -2, ATG4B inh -2 and PP1 counter -3.
`CC(C)[C@H](NC(=O)c1ccccc1)C(=O)OCC(=O)c1c(N)n(C)c(=O)n(C)c1=O` gave Cardio protect -7 and ATG4B inh -10.
For CN(Cc1ccccc1)C(=O)COC(=O)c1ccc(=O)n(Cc2ccccc2)n1 the results were PP5 inh 1, Cardio protect 0, ATG4B inh -11 and PP1 counter -7.
Nc1c(Cl)cc(-c2csc(N3CCCC3c3nc4cc(Cl)c(N5CCCCC5)cc4n3CCCO)n2)cc1Cl (centres undefined) was read as PP5 inh 4, Cardio protect 2, ATG4B inh -2 and PP1 counter 17*.
`COC(=O)C1=C(C)NC(=S)NC1c1ccc(OCC(=O)N2CCCCC2)c(OC)c1` (centres undefined) gave PP5 inh 1, Cardio protect 6, ATG4B inh -2 and PP1 counter -1.
For Cc1ccc(C)c(NC(=O)CCC(=O)N/N=C/c2cc([N+](=O)[O-])ccc2O)c1 the results were PP5 inh 2, Cardio protect 64*, ATG4B inh -4 and PP1 counter -1.
`NC(=O)COC(=O)c1cc(-c2ccco2)nc2ccccc12` gave PP5 inh 2, Cardio protect -6, ATG4B inh 22 and PP1 counter 1.
Screening Oc1ccc(/C=N/Nc2nc(N3CCCC3)nc(N3CCCC3)n2)cc1O returned PP5 inh -2, Cardio protect 76*, ATG4B inh -12 and PP1 counter -3.
`O=[N+]([O-])c1ccc(/C=N/Nc2nc(NCc3ccccc3)nc(N3CCOCC3)n2)cc1` gave PP5 inh -2, Cardio protect 13, ATG4B inh -9 and PP1 counter -9.
Screening Cc1cc(Cl)ccc1Oc1nc(-c2ccc(F)cc2)ccc1C#N returned PP5 inh -1, Cardio protect -12, ATG4B inh -7 and PP1 counter -6.
For O=C(N[C@@H]1CCC(=O)N(CC[C@H](Sc2ccc(Br)cc2)c2ccccc2)CC1)OCc1ccccc1 the results were PP5 inh 3, Cardio protect -15, ATG4B inh 2 and PP1 counter 16*.
Screening C=CCn1c(SCC(=O)Nc2nccs2)nnc1-c1cc2cccc(OC)c2o1 returned PP5 inh 5, Cardio protect 14, ATG4B inh -7 and PP1 counter 17*.
For CN(C)CCCN(C(=O)c1ccc([N+](=O)[O-])o1)c1nc2cc3c(cc2s1)OCO3 the results were PP5 inh 3, Cardio protect -4, ATG4B inh -10 and PP1 counter -1.
COc1ccc(C(=O)Nc2cccc(-c3nnc(-c4ccco4)o3)c2)cc1 was read as PP5 inh 1, Cardio protect 30, ATG4B inh -2 and PP1 counter 2.
For COc1cc2nc(CN(C)Cc3nc4ccccc4c(=O)[nH]3)[nH]c(=O)c2cc1OC the results were PP5 inh 2, Cardio protect 55*, ATG4B inh -3 and PP1 counter -8.
Screening O=c1c2ccccc2[nH]c2ccccc12 returned PP5 inh 5, Cardio protect -6, ATG4B inh -33 and PP1 counter -7.
COCCNC(=O)COC(=O)c1ccc(OCC(=O)Nc2ccccc2OC)c(OC)c1 was read as PP5 inh -1, Cardio protect 56*, ATG4B inh -2 and PP1 counter 3.
`CCC(C)[C@H](NS(=O)(=O)c1ccc(C)cc1)C(=O)N1CCC(C(=O)N2CCC(C(=O)OC)CC2)CC1` (some centres undefined) gave PP5 inh 2, Cardio protect -3, ATG4B inh -33 and PP1 counter -5.
Screening O=C(C1CCN(c2ncnc3c2nc2n3CCCCC2)CC1)N1CCN(c2cccc(Cl)c2)CC1 returned PP5 inh 5, Cardio protect -2, ATG4B inh 47* and PP1 counter 3.
Screening Cc1ccc(-n2nc3c(c2NC(=O)c2c(-c4ccccc4Cl)noc2C)CSC3)cc1 returned PP5 inh 2, ATG4B inh 43* and PP1 counter 7.
CCc1nn(CC(=O)NCCc2ccc(OC)cc2OC)c(=O)c2cc3occc3n12 was read as PP5 inh -1, Cardio protect 8, ATG4B inh -3 and PP1 counter -2.
`CCOC(=O)c1c2ccc(OCC(=O)N/N=C/c3ccc(C)cc3)cc2n2ccccc12` gave PP5 inh 0, Cardio protect 54*, ATG4B inh -4 and PP1 counter -2.
For CC(=O)N1CCN(c2ccccc2NC(=O)c2ccc(-c3cccc([N+](=O)[O-])c3)o2)CC1 the results were PP5 inh -1, Cardio protect 79*, ATG4B inh 0 and PP1 counter -2.
CCCOc1ccc2[nH]c(C(=O)N/N=C/c3cc(OC)c(OC)c(OC)c3)cc2c1 was read as PP5 inh 2, Cardio protect 59*, ATG4B inh 2 and PP1 counter -4.
`O=C1c2cc3c(cc2CCC1c1ccc2c(c1)OCO2)OCO3` (centres undefined) gave Cardio protect -3.
For CC1CCCN(Cc2nc3c(c(=O)n(C)c(=O)n3C)n2CCCc2ccccc2)C1 (centres undefined) the results were PP5 inh -3, Cardio protect 55*, ATG4B inh -6 and PP1 counter -5.
O=C(/C=C/c1ccccc1[N+](=O)[O-])OCC(=O)N1CCN(c2ccccc2)CC1 was read as Cardio protect -2.
Screening CCCN(C(=O)c1cc(S(=O)(=O)N(C)c2ccccc2OC)ccc1C)C1CCS(=O)(=O)C1 (centres undefined) returned Cardio protect 9 and ATG4B inh 1.
